The supplement of paper PMC10849652
About 8,800 targets were measured; listed, in parts, are those with a hit and a random draw of the rest. About 0.5% of all pairs of compound and target were hits.

What was measured:
Assay in all cases: log2 fold change, soluble protein after heating vs DMSO (PISA); higher = thermal stabilisation; K562 lysate, 10 uM; active = over 0.2 and 3.5 SD of the protein, either way, in both replicates (recomputed)
erlotinib = compound: C#Cc1cccc(Nc2ncnc3cc(OCCOC)c(OCCOC)cc23)c1 [erlotinib]
Method in brief: (§1)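 Thermal stability, expressed as log-two fold change relative to solvent controls, is given from duplicates. Crude K562 extract in PBS pH 7.4 with 1 mM MgCl2, at 1 mg/mL protein, was treated with 10 μM compound for 30 min and heated in aliquots for 3 min across 48°C-58°C. After pooling, adjustment to 0.5% NP-40 at 4°C and centrifugation at 21,000xg for 90 min, supernatant protein was measured by TMTpro 16plex LC-MS/MS with channel sums equalised.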

[1] = compound: C/C(=N\NC(=O)C1=CC(=CC=C1)S(=O)(=O)N2CCOCC2)/C3=C(C=CC(=C3)Cl)O
Method in brief: as §1

[2] = compound: C1=CC(=CC=C1C2=NC3=C(N2)C=C(C=C3)C(=O)N)OC4=CC=C(C=C4)Cl
Method in brief: as §1

[3] = compound: C1=CC2=C(C=CC(=C2)/C=C\3/C(=O)NC(=NCC4=CC=CS4)S3)N=C1
Method in brief: as §1

[4] = compound: C1=CC2=NC=CN=C2C=C1/C=C/3\C(=O)NC(=O)S3
Method in brief: as §1

[5] = compound: C1=CC=C(C=C1)C2=NC(=C(N2)C3=CC=NC=C3)C4=CC(=C(C=C4)Cl)O
Method in brief: as §1

[6] = compound: C1=CC=C2C(=C1)C3=NNC4=CC=CC(=C43)C2=O
Method in brief: as §1

[7] = compound: C1CCN(C1)C(=O)NC2=CC=CC(=C2)NC3=NC=C(C(=N3)NCCC4=CN=CN4)Br
Method in brief: as §1

[8] = compound: C1CN(CCC1(CC2=CC=C(C=C2)Cl)N)C3=NC=NC4=C3C=CN4
Method in brief: as §1

IRAK-1-4 Inhibitor I = compound: C1COCCN1CCN2C3=CC=CC=C3N=C2NC(=O)C4=CC(=CC=C4)[N+](=O)[O-] [IRAK-1-4 Inhibitor I]
Method in brief: as §1

Measured: log2 fold change

PCBP3 (UniProt P57721)
UniProt P57721, sequence (P57721 whole entry, looked up): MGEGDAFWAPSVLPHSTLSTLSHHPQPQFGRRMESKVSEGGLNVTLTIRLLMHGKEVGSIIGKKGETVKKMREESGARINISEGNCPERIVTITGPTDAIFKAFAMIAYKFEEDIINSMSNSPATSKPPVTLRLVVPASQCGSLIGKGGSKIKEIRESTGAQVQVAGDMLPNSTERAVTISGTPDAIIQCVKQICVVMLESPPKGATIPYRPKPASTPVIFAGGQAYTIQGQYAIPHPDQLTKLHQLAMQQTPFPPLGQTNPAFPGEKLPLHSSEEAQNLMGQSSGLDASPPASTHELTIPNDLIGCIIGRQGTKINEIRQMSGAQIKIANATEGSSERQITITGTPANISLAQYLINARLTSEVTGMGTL
inactive: erlotinib 0.005 | [1] 0.028 | [2] 0.021 | [3] -0.031 | [4] 0.02 | [5] 0.02 | [6] 0.029 | [7] -0.003 | [8] 0.021 | IRAK-1-4 Inhibitor I -0.005

PRPF38A (UniProt Q8NAV1)
inactive: erlotinib -0.012 | [1] -0.016 | [2] 0.049 | [3] -0.025 | [4] 0.044 | [5] 0.05 | [6] 0.042 | [7] 0.005 | [8] -0.018 | IRAK-1-4 Inhibitor I 0.057

PCIF1 (UniProt Q9H4Z3)
inactive: erlotinib -0.011 | [1] 0.067 | [2] -0.008 | [3] 0.042 | [4] 0.102 | [5] -0.015 | [6] 0.014 | [7] -0.011 | [8] -0.033 | IRAK-1-4 Inhibitor I -0.041

PFAS (UniProt O15067)
inactive: erlotinib 0.014 | [1] 0.03 | [2] 0.006 | [3] 0.015 | [4] 0.011 | [5] -0.017 | [6] -0.018 | [7] -0.026 | [8] 0.001 | IRAK-1-4 Inhibitor I -0.006

PTK2 (UniProt Q05397)
inactive: erlotinib -0.018 | [1] -0.009 | [2] 0.045 | [3] -0.031 | [4] -0.045 | [5] -0.02 | [6] 0.271 | [7] 0.32 | [8] -0.045 | IRAK-1-4 Inhibitor I 0.22

PCBD2 (UniProt Q9H0N5)
UniProt Q9H0N5, sequence (Q9H0N5 whole entry, looked up): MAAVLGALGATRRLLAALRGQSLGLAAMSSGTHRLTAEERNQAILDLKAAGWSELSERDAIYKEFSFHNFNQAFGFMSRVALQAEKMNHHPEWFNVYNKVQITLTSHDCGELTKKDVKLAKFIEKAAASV
inactive: erlotinib -0.012 | [1] -0.033 | [2] 0.044 | [3] -0.022 | [4] 0.079 | [5] 0.005 | [6] -0.014 | [7] -0.018 | [8] -0.015 | IRAK-1-4 Inhibitor I -0.01

PPP1R11 (UniProt O60927)
inactive: erlotinib -0.046 | [2] 0.015 | [4] 0.01 | [5] 0.004 | [7] 0 | [8] -0.03 | IRAK-1-4 Inhibitor I 0.132

PYGO2 (UniProt Q9BRQ0)
inactive: erlotinib -0.047 | [2] 0.045 | [4] -0.039 | [5] 0.115 | [7] 0.012 | [8] 0.049 | IRAK-1-4 Inhibitor I 0.051

NA (UniProt Q4G0T1)
inactive: erlotinib -0.178 | [5] 0.017 | IRAK-1-4 Inhibitor I 0.002
active: [2] 0.348

PICALM (UniProt H0YCY1)
inactive: erlotinib -0.09 | [2] 0.108

PLXND1 (UniProt Q9Y4D7)
inactive: erlotinib -0.067 | [2] 0.073 | [4] -0.048 | [5] -0.016 | IRAK-1-4 Inhibitor I -0.032

PHOSPHO2 (UniProt C9JD35)
inactive: [7] 0.069 | [8] -0.21

PPIC (UniProt P45877)
inactive: erlotinib 0.049 | [1] -0.042 | [2] 0.119 | [3] 0.025 | [4] 0.265 | [5] -0.032 | [6] 0.036 | IRAK-1-4 Inhibitor I 0.06

PECR (UniProt Q9BY49)
inactive: [7] -0.004 | [8] 0.056

PRADC1 (UniProt Q9BSG0)
inactive: erlotinib -0.016 | [2] 0.027 | [4] 0.018 | [5] 0 | IRAK-1-4 Inhibitor I 0.017

PHC1 (UniProt P78364)
UniProt P78364, sequence (P78364 whole entry, looked up): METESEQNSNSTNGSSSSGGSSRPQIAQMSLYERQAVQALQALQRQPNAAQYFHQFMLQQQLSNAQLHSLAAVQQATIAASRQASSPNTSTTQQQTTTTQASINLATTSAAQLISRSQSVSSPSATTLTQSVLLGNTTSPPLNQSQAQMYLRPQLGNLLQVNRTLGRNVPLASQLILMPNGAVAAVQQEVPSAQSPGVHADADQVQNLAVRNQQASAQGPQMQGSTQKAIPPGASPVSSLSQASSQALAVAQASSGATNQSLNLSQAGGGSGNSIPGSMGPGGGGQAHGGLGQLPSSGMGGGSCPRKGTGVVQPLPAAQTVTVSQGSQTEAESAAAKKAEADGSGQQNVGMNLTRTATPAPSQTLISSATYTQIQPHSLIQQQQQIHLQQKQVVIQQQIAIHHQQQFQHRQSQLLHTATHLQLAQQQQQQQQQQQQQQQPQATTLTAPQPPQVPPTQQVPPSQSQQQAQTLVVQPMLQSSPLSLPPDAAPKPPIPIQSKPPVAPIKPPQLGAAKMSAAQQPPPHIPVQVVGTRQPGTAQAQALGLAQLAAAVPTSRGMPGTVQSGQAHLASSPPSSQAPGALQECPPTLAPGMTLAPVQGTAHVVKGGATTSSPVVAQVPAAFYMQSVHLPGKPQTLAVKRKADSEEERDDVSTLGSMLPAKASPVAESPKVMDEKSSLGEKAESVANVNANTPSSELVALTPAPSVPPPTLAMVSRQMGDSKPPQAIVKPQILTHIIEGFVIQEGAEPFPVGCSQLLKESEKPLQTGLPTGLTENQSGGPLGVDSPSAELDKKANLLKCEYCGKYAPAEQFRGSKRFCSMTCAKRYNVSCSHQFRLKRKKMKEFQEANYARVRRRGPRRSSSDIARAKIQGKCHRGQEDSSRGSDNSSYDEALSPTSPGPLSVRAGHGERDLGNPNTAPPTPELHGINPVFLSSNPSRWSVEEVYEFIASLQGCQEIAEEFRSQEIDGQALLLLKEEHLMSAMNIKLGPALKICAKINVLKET
inactive: [1] 0.032 | [3] -0.004 | [4] -0.075 | [6] -0.051 | [7] 0.021 | [8] -0.01

PRG4 (UniProt Q92954)
inactive: [4] -0.296 | [5] -0.027 | IRAK-1-4 Inhibitor I 0.057

POLR2M (UniProt Q6EEV4)
inactive: erlotinib 0.011 | [1] 0.164 | [2] -0.025 | [3] -0.031 | [4] -0.045 | [6] -0.111 | [7] 0.052 | [8] -0.01

PRR4 (UniProt Q16378)
inactive: erlotinib -0.097 | [1] 1.59 | [2] -0.193 | [3] -0.167 | [5] -0.11 | [6] -0.484 | [7] -0.127 | [8] 1.09 | IRAK-1-4 Inhibitor I -0.048

POLR2F (UniProt U3KPV3)
inactive: [7] -0.055 | [8] 0.084

PPP2R5C isoform 2 (UniProt Q13362)
inactive: erlotinib 0.003 | [1] 0.044 | [2] 0.024 | [3] -0.046 | [4] 0.186 | [5] 0.024 | [6] 0.013 | IRAK-1-4 Inhibitor I 0.052

PCBP2 (UniProt F8VRH0)
inactive: erlotinib 0.084 | [2] -0.182 | [5] -0.092 | IRAK-1-4 Inhibitor I 0.11

PDE4DIP (UniProt E9PS60)
inactive: erlotinib 0.026 | [1] -0.056 | [2] -0.13 | [3] 0.044 | [6] 0.039 | [7] 0.114 | [8] 0.063

PHGDH, A0A286YFE1
inactive: [4] -0.166

POM121C (UniProt A8CG34)
UniProt A8CG34, sequence (A8CG34 whole entry, looked up): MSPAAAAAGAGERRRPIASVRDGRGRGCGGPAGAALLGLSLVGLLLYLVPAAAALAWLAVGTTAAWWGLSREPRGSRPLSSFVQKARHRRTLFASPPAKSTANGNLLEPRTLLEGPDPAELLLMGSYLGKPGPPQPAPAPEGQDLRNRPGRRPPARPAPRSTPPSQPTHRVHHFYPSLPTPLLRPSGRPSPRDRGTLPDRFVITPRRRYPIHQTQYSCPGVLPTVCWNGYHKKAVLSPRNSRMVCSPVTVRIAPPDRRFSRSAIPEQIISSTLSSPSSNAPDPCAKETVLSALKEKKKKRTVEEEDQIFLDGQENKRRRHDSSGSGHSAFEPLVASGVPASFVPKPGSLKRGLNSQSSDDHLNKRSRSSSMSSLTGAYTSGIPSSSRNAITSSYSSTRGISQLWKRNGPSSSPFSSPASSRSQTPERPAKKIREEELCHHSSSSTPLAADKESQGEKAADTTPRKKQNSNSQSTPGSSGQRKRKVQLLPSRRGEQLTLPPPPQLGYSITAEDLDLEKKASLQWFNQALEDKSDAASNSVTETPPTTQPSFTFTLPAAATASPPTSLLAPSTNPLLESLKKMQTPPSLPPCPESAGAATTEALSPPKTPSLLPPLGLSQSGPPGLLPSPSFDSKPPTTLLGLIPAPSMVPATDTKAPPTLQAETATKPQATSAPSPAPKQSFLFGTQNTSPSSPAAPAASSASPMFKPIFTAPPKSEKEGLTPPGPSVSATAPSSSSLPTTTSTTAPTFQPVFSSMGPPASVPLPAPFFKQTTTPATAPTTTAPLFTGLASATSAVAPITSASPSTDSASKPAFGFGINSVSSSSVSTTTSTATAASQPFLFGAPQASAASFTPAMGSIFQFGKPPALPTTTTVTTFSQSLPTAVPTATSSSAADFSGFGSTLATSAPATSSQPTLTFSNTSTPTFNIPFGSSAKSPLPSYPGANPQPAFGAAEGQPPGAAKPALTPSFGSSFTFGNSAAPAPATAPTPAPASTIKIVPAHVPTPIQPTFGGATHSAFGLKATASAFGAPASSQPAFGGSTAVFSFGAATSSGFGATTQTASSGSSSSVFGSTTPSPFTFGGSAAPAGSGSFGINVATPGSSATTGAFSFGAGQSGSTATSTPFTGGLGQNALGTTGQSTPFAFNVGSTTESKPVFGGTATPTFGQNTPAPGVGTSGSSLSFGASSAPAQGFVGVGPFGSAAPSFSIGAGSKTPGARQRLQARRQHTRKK
inactive: erlotinib 0.001 | [2] 0.027 | [4] 0.032 | [5] -0.064 | IRAK-1-4 Inhibitor I -0.069

PFN1 (UniProt I3L3D5)
inactive: [4] 0.054 | [5] 0.045 | [7] 0.009 | [8] 0.03 | IRAK-1-4 Inhibitor I 0.005

PIK3CG (UniProt P48736)
inactive: erlotinib 0.045 | [1] 0 | [2] -0.011 | [3] 0.045 | [5] -0.047 | [6] -0.005 | [7] 0 | [8] 0.003 | IRAK-1-4 Inhibitor I -0.011

PTMA isoform 2 (UniProt P06454)
inactive: [4] 0.015

POLD3 (UniProt Q15054)
UniProt Q15054, sequence (Q15054 whole entry, looked up): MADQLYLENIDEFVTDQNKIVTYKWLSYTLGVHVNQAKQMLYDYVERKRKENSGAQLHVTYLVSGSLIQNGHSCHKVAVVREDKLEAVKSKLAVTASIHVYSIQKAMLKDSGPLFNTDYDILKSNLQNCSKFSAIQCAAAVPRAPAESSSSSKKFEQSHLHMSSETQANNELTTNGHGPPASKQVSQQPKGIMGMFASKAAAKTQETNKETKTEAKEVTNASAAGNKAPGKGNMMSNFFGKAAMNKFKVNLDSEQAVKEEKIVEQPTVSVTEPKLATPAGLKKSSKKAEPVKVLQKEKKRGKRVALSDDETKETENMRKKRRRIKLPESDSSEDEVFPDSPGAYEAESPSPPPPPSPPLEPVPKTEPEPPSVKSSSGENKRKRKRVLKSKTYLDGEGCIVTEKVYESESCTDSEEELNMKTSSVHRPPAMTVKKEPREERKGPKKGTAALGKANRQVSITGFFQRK
inactive: erlotinib 0.015 | [1] 0.002 | [2] -0.006 | [3] -0.003 | [4] -0.048 | [5] 0.01 | [6] -0.048 | [7] -0.058 | [8] -0.012 | IRAK-1-4 Inhibitor I -0.035

PI4K2A (UniProt Q9BTU6)
inactive: erlotinib -0.013 | [1] -0.005 | [2] -0.041 | [3] 0.021 | [4] -0.003 | [5] 0.02 | [6] 0.063 | [7] 0.002 | [8] 0.058 | IRAK-1-4 Inhibitor I 0.003

PIP5K1A (UniProt Q99755)
UniProt Q99755, sequence (Q99755 whole entry, looked up): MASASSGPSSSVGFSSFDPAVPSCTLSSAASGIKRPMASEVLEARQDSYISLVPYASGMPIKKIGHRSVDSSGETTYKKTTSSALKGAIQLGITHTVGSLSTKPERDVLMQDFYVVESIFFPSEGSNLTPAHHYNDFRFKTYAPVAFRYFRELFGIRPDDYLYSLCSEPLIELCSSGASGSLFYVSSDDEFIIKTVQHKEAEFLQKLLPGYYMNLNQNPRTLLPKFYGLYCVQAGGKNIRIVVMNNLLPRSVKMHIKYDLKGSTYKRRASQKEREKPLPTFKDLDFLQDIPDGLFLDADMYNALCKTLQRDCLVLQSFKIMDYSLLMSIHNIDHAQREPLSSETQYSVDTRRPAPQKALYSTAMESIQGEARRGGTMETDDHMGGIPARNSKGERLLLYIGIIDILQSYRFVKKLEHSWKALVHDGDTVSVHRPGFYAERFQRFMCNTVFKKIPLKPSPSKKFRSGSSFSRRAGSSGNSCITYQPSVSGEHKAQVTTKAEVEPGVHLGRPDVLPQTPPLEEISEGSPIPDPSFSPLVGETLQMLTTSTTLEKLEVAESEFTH
inactive: erlotinib 0.036 | [2] -0.14 | [4] 0.022 | [5] -0.062 | IRAK-1-4 Inhibitor I -0.195

PHKG1 isoform 2 (UniProt Q16816)
inactive: erlotinib 0.003 | [1] -0.127 | [2] 0.187 | [3] 0.061 | [5] 0.029 | [6] 0.399 | [7] 0.157 | [8] 0.014 | IRAK-1-4 Inhibitor I -0.102

PIK3CD (UniProt O00329)
inactive: erlotinib -0.014 | [1] -0.162 | [2] -0.095 | [3] 0.034 | [4] 0.091 | [5] -0.031 | [6] 0.098 | IRAK-1-4 Inhibitor I 0.109

PTPN6 isoform 4 (UniProt P29350)
inactive: erlotinib 0.054 | [1] 0.097 | [2] -0.03 | [3] -0.05 | [4] 0.047 | [5] 0.04 | [6] 0.033 | [7] -0.078 | [8] -0.224 | IRAK-1-4 Inhibitor I -0.073

PFN3 (UniProt P60673)
inactive: [1] -0.231 | [3] -0.078 | [6] -0.162 | [7] -0.041 | [8] 0.155

PHF14 (UniProt O94880)
inactive: [1] 0.032 | [3] -0.01 | [4] -0.06 | [5] -0.086 | [6] 0.045 | [7] -0.423 | [8] 0.432 | IRAK-1-4 Inhibitor I 0.035

PTK2 isoform 2 (UniProt Q05397)
inactive: erlotinib 0.002 | [2] 0.006 | [4] -0.114 | [7] 0.193 | [8] -0.016

PHGDH (UniProt O43175)
UniProt O43175, sequence (O43175 whole entry, looked up): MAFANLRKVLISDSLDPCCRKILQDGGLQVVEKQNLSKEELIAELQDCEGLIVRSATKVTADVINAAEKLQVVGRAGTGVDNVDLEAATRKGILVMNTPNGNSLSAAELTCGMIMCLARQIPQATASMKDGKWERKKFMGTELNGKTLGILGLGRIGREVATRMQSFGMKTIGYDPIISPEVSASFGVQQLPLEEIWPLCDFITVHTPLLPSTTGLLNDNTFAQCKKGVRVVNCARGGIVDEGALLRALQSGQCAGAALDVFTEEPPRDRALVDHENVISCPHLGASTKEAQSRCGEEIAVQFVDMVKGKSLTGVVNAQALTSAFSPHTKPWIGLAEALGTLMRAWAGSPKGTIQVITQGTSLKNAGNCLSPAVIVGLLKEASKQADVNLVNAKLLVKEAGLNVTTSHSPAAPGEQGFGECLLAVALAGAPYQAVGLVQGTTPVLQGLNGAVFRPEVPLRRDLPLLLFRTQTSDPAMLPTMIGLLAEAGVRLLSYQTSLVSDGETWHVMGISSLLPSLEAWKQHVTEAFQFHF
inactive: erlotinib 0.033 | [1] 0.155 | [2] 0.05 | [3] -0.222 | [4] -0.092 | [5] -0.012 | [6] 0.04 | [7] 0.045 | [8] 0.021 | IRAK-1-4 Inhibitor I 0.011

PCLAF (UniProt Q15004)
inactive: erlotinib 0 | [1] -0.026 | [2] 0.057 | [3] -0.006 | [4] -0.059 | [5] -0.015 | [6] 0.012 | [7] 0.037 | [8] -0.052 | IRAK-1-4 Inhibitor I 0.016

PRRG1 (UniProt O14668)
inactive: [5] -0.006 | IRAK-1-4 Inhibitor I 0.06

PEX2 (UniProt P28328)
inactive: erlotinib 0.106 | [2] 0.068 | [3] 0.048 | [4] -0.128 | [5] 0.082 | [6] -0.119 | IRAK-1-4 Inhibitor I -0.04
active: [1] -0.731

PIAS2 (UniProt O75928)
UniProt O75928, sequence (O75928 whole entry, looked up): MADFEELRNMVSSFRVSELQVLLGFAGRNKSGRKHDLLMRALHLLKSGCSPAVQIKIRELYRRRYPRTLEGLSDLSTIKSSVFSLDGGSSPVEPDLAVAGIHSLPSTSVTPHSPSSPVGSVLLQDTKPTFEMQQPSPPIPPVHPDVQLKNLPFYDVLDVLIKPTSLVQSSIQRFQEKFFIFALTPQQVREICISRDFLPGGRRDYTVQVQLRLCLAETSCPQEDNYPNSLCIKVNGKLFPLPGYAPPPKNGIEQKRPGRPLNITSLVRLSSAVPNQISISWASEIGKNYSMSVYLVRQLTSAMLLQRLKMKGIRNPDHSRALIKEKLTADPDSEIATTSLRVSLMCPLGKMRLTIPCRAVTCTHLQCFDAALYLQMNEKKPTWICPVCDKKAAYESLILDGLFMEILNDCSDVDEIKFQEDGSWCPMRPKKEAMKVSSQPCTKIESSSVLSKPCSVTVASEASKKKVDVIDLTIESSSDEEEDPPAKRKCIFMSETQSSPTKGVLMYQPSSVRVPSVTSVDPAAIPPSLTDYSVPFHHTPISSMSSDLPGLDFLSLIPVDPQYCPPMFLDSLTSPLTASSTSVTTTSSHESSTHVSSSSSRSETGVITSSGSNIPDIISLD
inactive: erlotinib 0.043 | [1] -0.277 | [2] 0.035 | [3] 0 | [5] 0.019 | [6] 0.039 | [7] 0.037 | [8] -0.002 | IRAK-1-4 Inhibitor I 0.053

PNPLA4 (UniProt P41247)
inactive: [1] 0.064 | [3] 0.1 | [5] 0.051 | [6] 0.1 | [7] 0.086 | [8] 0.09 | IRAK-1-4 Inhibitor I -0.001

PPME1 (UniProt Q9Y570)
inactive: erlotinib 0.129 | [2] 0.003 | [4] -0.09 | [7] -0.025 | [8] -0.033

PPP1R14C (UniProt Q8TAE6)
inactive: [1] 0.018 | [3] -0.092 | [4] -0.05 | [5] 0.001 | [6] 0.021 | [7] 0.052 | [8] -0.02 | IRAK-1-4 Inhibitor I -0.014
